# Results published in PubChem BioAssay (EPA / NIEHS).
# Results filed as inconclusive are left out. Active and inactive are the calls of the source. The calls were made as follows: active = hit-call score of the fitted dose curve at least 0.9, where 1 is the maximum; inconclusive = response in the unintended direction; inactive = score below 0.9.
# Test system: not listed separately
# Assay: ArunA_Migration_hNC: ArunA Biomedical's Oris Neural Crest (hNC) Cell Migration Assay (AID 2283755)
# Outline: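 Calcein-AM fluorescence (ex494 nm/em 517 nm) in the stopper-defined detection zone quantifies migration of hNC cells after 72 h chemical exposure; 60,000 cells/well plated on Matrigel with LIF and bFGF, 16 h pre-incubation. DMSO baseline.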
row,SMILES,outcome
1,CCC(C)Nc1c([N+](=O)[O-])cc(C(C)(C)C)cc1[N+](=O)[O-] (stereo not drawn),inactive
2,Oc1cc(Cl)ccc1Oc1ccc(Cl)cc1Cl,inactive
3,O=S(=O)(O)C(F)(F)C(F)(F)C(F)(F)C(F)(F)C(F)(F)C(F)(F)C(F)(F)C(F)(F)F,inactive

# Test system: not listed separately
# Assay: ArunA_NOG_NucleusCount: ArunA Biomedical's Neurite Outgrowth (NOG) Assay for Nucleus Count (AID 2283756)
# Outline: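 Viable neuron count, from Hoechst nuclei passing size and intensity gates, imaged at 20x on differentiated H9-derived human neurons. Exposure lasted 48 h from seeding; activity was scored relative to DMSO.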
SMILES,outcome,AC50
CCC(C)Nc1c([N+](=O)[O-])cc(C(C)(C)C)cc1[N+](=O)[O-] (stereo not drawn),inactive,–
Oc1cc(Cl)ccc1Oc1ccc(Cl)cc1Cl,inactive,–
O=S(=O)(O)C(F)(F)C(F)(F)C(F)(F)C(F)(F)C(F)(F)C(F)(F)C(F)(F)C(F)(F)F,–,0.649 µM (active)

# Test system: not listed separately
# Assay: ArunA_NOG_BranchPointsPerNeurite: ArunA Biomedical's Neurite Outgrowth (NOG) Assay for Branch Points Per Neurite (AID 2283759)
# Outline: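 Automated image analysis traced neurites (processes >10 um) from valid cell bodies after Hoechst and βIII-tubulin staining. hNN cells from H9 embryonic stem cells, 48 h exposure. Fitted bidirectionally against DMSO.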
row,SMILES,outcome
1,CCC(C)Nc1c([N+](=O)[O-])cc(C(C)(C)C)cc1[N+](=O)[O-] (stereo not drawn),inactive
2,Oc1cc(Cl)ccc1Oc1ccc(Cl)cc1Cl,inactive
3,O=S(=O)(O)C(F)(F)C(F)(F)C(F)(F)C(F)(F)C(F)(F)C(F)(F)C(F)(F)C(F)(F)F,inactive

# Target: Luciferin 4-monooxygenase (Photinus pyralis) (UniProt P08659)
# Sequence (P08659 whole entry, looked up): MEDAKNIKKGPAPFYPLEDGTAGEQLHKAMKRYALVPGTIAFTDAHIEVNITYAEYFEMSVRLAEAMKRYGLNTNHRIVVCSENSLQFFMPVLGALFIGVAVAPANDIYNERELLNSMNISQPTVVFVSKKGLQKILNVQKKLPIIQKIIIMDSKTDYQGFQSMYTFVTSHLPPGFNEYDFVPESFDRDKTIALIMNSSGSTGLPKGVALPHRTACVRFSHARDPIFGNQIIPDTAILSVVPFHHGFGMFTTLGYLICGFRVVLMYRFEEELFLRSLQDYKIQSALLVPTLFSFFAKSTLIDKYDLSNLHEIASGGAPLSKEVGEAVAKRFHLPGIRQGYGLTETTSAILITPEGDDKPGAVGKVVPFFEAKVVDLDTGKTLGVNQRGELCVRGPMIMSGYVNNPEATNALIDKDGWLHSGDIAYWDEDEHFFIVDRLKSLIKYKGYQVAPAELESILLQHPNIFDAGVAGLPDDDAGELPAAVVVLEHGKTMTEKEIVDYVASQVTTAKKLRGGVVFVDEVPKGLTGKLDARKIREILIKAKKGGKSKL
# Assay: CCTE_Simmons_QuantiLum_inhib_2: CCTE's Firefly Luciferase Inhibition Assay, Simmons Lab (AID 2283767);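 as to AC50: potency for inhibitors that lower luciferase luminescence relative to DMSO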
# Outline: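 Eight test concentrations, 5 nM up to 87.5 uM final, preincubated 30min at 37C in the dark with purified luciferase (0.5% DMSO final). Detection reagent (150uM D-luciferin, 147uM dATP, 75uM CoA, pH 7.8) injected per well before kinetic luminescence read; three replicates.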
SMILES,outcome,AC50
CNC(=O)Oc1cccc(N=CN(C)C)c1,inactive,–
Oc1cc(Cl)ccc1Oc1ccc(Cl)cc1Cl,inactive,–
COP(=S)(OC)Oc1ccc([N+](=O)[O-])cc1,inactive,–
O=C1c2ccccc2C(=O)N1SC(Cl)(Cl)Cl,inactive,–
COP(=O)(OC)OC=C(Cl)Cl,inactive,–
O=C(Nc1ccccc1)Nc1cnns1,inactive,–
N#CN,inactive,–
O=S(=O)(O)C(F)(F)C(F)(F)C(F)(F)C(F)(F)C(F)(F)C(F)(F)C(F)(F)C(F)(F)F,inactive,–
CNC(=O)CSP(=S)(OC)OC,–,34.2 µM (active)
COc1nn(CSP(=S)(OC)OC)c(=O)s1,inactive,–
CC1(c2ccc(Oc3ccccc3)cc2)OC(=O)N(Nc2ccccc2)C1=O (stereo not drawn),inactive,–
COP(=S)(OC)Oc1ccc(SC)c(C)c1,inactive,–
CNC(=O)/C=C(\C)OP(=O)(OC)OC,inactive,–
Oc1ccc(Cl)cc1Cc1ccccc1,inactive,–
CN1CSC(=S)N(C)C1,–,40.5 µM (active)
CCCN(CCOc1c(Cl)cc(Cl)cc1Cl)C(=O)n1ccnc1,inactive,–

# Test system: chicken Androgen Receptor (AR), gene 422165
# Assay: ATG_chAR_XSP1: Attagene TRANS-FACTORIAL Multi-Species (XSP1) HepG2 Assay for chicken Androgen Receptor (AR) (AID 2283768)
# Outline: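 Reporter mRNA read by RT-PCR with fluorescent labelling and capillary electrophoresis 24 h after chemical dosing of transiently transfected HepG2 cells. Chicken AR-Gal4 chimera, partially stimulated with 3 nM 6-alpha-fluorotestosterone; activity fitted upward relative to DMSO.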
SMILES,AC50,outcome
CCCN(CCC)c1c([N+](=O)[O-])cc(C(F)(F)F)cc1[N+](=O)[O-],47.9 µM (active),–
CC1(C)C(C=C(Cl)Cl)C1C(=O)OC(C#N)c1ccc(F)c(Oc2ccccc2)c1 (stereo not drawn),–,inactive
O=S(=O)(O)C(F)(F)C(F)(F)C(F)(F)C(F)(F)C(F)(F)C(F)(F)C(F)(F)C(F)(F)F,148 µM (active),–
